Assay results as given in PubChem BioAssay (Tox21).
“And” between values parts separate entries of the source, which are not always exact repeats. Equal entries are not always repeated. Results filed as inconclusive are left out. Where a call stands in place of a potency, no number is given. The source holds several records for some structures; these can differ, active in one and inactive in another. The source made the active and inactive calls. Unless noted, calls come from the whole dose curve; as a rule, active = well fitted curve in the direction sought with a large enough effect in the repeat runs; inconclusive = weak or mixed curves; inactive = no such curve, though single readings can be large; an effect the other way counts as inactive or inconclusive.

Tests used:
[1] = qHTS assay to identify small molecule agonists of the peroxisome proliferator-activated receptor delta (PPARd) signaling pathway - cell viability counter screen (AID 743211); note: nearly all actives have a fitted effect of over 55% in size; note: potency is the fitted concentration of half-maximal effect
In short: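 Counter screen for cytotoxicity run in parallel with the PPARd reporter screen. Beta-lactamase reporter HEK293H cells exposed to compounds 17 h; ATP-based CellTiter-Glo luminescence quantified viability.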

[2] = qHTS assay to identify small molecule antagonists of the peroxisome proliferator-activated receptor delta (PPARd) signaling pathway - cell viability counter screen (AID 743213); note: nearly all actives have a fitted effect of over 50% in size; note: potency is the fitted concentration of half-maximal effect
In short: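 Cytotoxicity counter screen: CellTiter-Glo luminescence read 30 min after addition, in the same wells as the reporter assay. There, PPARd UAS-bla HEK293H cells (3000/well) were treated 17 h at 37 C with compound and 300 nM L165041.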

[3] = qHTS assay to identify small molecule agonists of the farnesoid-X-receptor (FXR) signaling pathway - cell viability counter screen (AID 743218); note: nearly all actives have a fitted effect of over 45% in size
In short: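 After 16 h at 37 C with test compounds, FXR-bla HEK 293T cells were given LiveBLAzer B/G substrate for 2 h at RT and then CellTiter-Glo; luminescence was taken after 30 min.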

[4] = qHTS assay to identify small molecule antagonists of the farnesoid-X-receptor (FXR) signaling pathway - cell viability counter screen (AID 743221; active = well fitted cell-killing curve with a large enough effect in the repeat runs, not every such curve was filed as active; note: nearly all actives have a fitted effect of over 50% in size; note: potency is the fitted concentration of half-maximal effect)
In short: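 Multiplexed counter screen: viability of FXR-bla HEK 293T cells under agonist stimulation by chenodeoxycholic acid (50 uM, final) and test compound for 16 h at 37 C, measured by CellTiter-Glo luminescence in the reporter wells.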

[5] = qHTS assay to identify small molecule agonists of the vitamin D receptor (VDR) signaling pathway - cell viability counter screen (AID 743224); note: nearly all actives have a fitted effect of over 50% in size; note: potency is the fitted concentration of half-maximal effect
In short: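 Here cell health was gauged by luminescent ATP detection (CellTiter-Glo, 30 min RT) in VDR-bla cells that had been incubated with test compounds for 16 h at 37C and 5% CO2.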

[6] = qHTS assay to identify small molecule antagonists of the vitamin D receptor (VDR) signaling pathway - cell viability counter screen (AID 743225); note: nearly all actives have a fitted effect of over 50% in size; note: potency is the fitted concentration of half-maximal effect
In short: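 HEK293T VDR-bla; cpd + 1a,25-(OH)2D3 3 nM final, 16 h 37C/5% CO2; B/G FRET substrate 2 h RT; then CellTiter-Glo 30 min RT, luminescence.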

[7] = qHTS assay to identify small molecule agonists of the NFkB signaling pathway - cell viability counter screen (AID 1159515; calls by dose curve; note: nearly all actives have a fitted effect of over 55% in size; note: potency is the fitted concentration of half-maximal effect)
In short: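 5 hr compound treatment of NFkB-bla ME-180 cells (2,000/well, seeded overnight beforehand), followed by reporter substrate for 1.5 hr. CellTiter-Glo added afterward; luminescence after 30 min RT.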

[8] = qHTS assay to identify small molecule agonists of the endoplasmic reticulum stress response signaling pathway (AID 1159516; active = well fitted activation curve with a large enough effect in the signal ratio in the repeat runs, not every such curve was filed as active; the % refers to the signal ratio)
In short: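 Reporter HeLa cells (ESRE-beta-lactamase) underwent 5 hr compound incubation at 37 C and 5% CO2 in quantitative HTS format. Detection followed 2 hr of FRET substrate loading at room temperature.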

[9] = qHTS assay to identify small molecule agonists of the endoplasmic reticulum stress response signaling pathway - cell viability counter screen (AID 1159517; calls by dose curve; note: nearly all actives have a fitted effect of over 50% in size; note: potency is the fitted concentration of half-maximal effect)
In short: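 Counter-screen wells were identical to the reporter wells. Cells were plated at 1,500 per well and dosed for 5 hr, then read for luminescence 30 min after CellTiter-Glo addition.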

[10] = qHTS assay to identify small molecule antagonists of the retinoid-related orphan receptor gamma (ROR-gamma) signaling pathway - cell viability counter screen (AID 1159520); note: nearly all actives have a fitted effect of over 50% in size; note: potency is the fitted concentration of half-maximal effect
In short: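 Tet-on ROR gamma CHO cells were given compounds for 2 hr, then doxycycline hyclate at 1 uM final, and incubated 16 hr at 37 C. Viability was measured as ATP content by CellTiter-Glo luminescence.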

[11] = target: Nuclear receptor ROR-gamma (Homo sapiens) (UniProt P51449); experiment: qHTS assay to identify small molecule antagonists of the retinoid-related orphan receptor gamma (ROR-gamma) signaling pathway (AID 1159521; note: nearly all actives have a fitted effect of over 50% in size; note: potency is the fitted concentration of half-maximal effect)
In short: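 Cells were plated, rested 4 h at 37 C, exposed to compounds for 2 h, then given 1 uM final doxycycline hyclate to induce RORγ expression. After 16 h, ONE-Glo luminescence from the ROR response element reporter was measured.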

[12] = qHTS assay to identify small molecule agonists of the AP-1 signaling pathway - cell viability counter screen (AID 1159525; calls by dose curve; note: nearly all actives have a fitted effect of over 55% in size; note: potency is the fitted concentration of half-maximal effect)
In short: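 AP-1-bla ME-180 cells in Opti-MEM with 0.5% dialyzed FBS, compound exposure 5 h at 37 C in 15-point titration. Viability read in the same wells as ATP content by CellTiter-Glo luminescence, normalised to tetra-n-octylammonium bromide and DMSO controls.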

[13] = qHTS assay to identify small molecule agonists of the AP-1 signaling pathway (AID 1159526; calls by dose curve; note: potency is the fitted concentration of half-maximal effect)
[14] = target: Retinoic acid receptor RXR-alpha (Homo sapiens) (UniProt P19793); experiment: qHTS assay to identify small molecule agonists of the RXR signaling pathway (AID 1159527; calls by dose curve; note: nearly all actives have a fitted effect of over 35% in size; note: potency is the fitted concentration of half-maximal effect)
In short: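 Cells plated at 2,000/well, rested 5 hr at 37 C, pin-dosed with DMSO compound solutions, incubated 16 hr, then loaded with B/G FRET substrate for 2 hr at RT before dual-emission fluorescence reading.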

[15] = target: Peroxisome proliferator-activated receptor delta (Homo sapiens) (UniProt Q03181); experiment: qHTS assay to identify small molecule agonists of the peroxisome proliferator-activated receptor delta (PPARd) signaling pathway (AID 743212; calls by dose curve)
In short: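 Quantitative high-throughput agonist screen in a HEK293H beta-lactamase reporter line under UAS control. Compounds in DMSO, at 37 C. Fluorescence read after 2 h with FRET substrate at room temperature.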

[16] = target: Peroxisome proliferator-activated receptor delta (Homo sapiens) (UniProt Q03181); experiment: qHTS assay to identify small molecule antagonists of the peroxisome proliferator-activated receptor delta (PPARd) signaling pathway (AID 743215; active = well fitted inhibition curve with a large enough effect in the signal ratio in the repeat runs, not every such curve was filed as active; the % refers to the signal ratio;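 note: cells stimulated with agonist L165041 at 300 nM final during compound exposure; series mostly up to about 62 µM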)
In short: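 With L165041 present at 300 nM final, compounds were incubated 17 h at 37 C on PPARd UAS-bla HEK293H cells. A FRET-based beta-lactamase substrate was then applied for 2 h at room temperature and fluorescence intensity recorded.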

[17] = target: Bile acid receptor (Homo sapiens) (UniProt Q96RI1); experiment: qHTS assay to identify small molecule antagonists of the farnesoid-X-receptor (FXR) signaling pathway (AID 743217; active = well fitted inhibition curve with a large enough effect in the signal ratio in the repeat runs, not every such curve was filed as active; the % refers to the signal ratio; note: potency is the fitted concentration of half-maximal effect)
In short: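 In this cell-based antagonist screen, inhibition of CDCA-driven (50 uM final) UAS-beta-lactamase expression in HEK 293T cells was measured by FRET fluorescence following 16 h compound exposure at 37 °C.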

[18] = target: Vitamin D3 receptor (Homo sapiens) (UniProt P11473); experiment: qHTS assay to identify small molecule agonists of the vitamin D receptor (VDR) signaling pathway (AID 743222; calls by dose curve)
In short: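 VDR-bla cells were seeded, left 4 h, treated with compounds in DMSO for 16 h, incubated 2 h at RT with B/G FRET substrate, and read for fluorescence.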

[19] = target: Vitamin D3 receptor (Homo sapiens) (UniProt P11473); experiment: qHTS assay to identify small molecule antagonists of the vitamin D receptor (VDR) signaling pathway (AID 743223; active = well fitted inhibition curve with a large enough effect in the signal ratio in the repeat runs, not every such curve was filed as active; the % refers to the signal ratio; note: potency is the fitted concentration of half-maximal effect)
In short: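 Cells carrying a VDR-driven beta-lactamase reporter (VDR-bla) were co-treated with compound and 3 nM final 1alpha,25-dihydroxyvitamin D3 for 16 h at 37C; reporter activity was measured as FRET substrate fluorescence after 2 h at room temperature.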

[20] = target: Bile acid receptor (Homo sapiens) (UniProt Q96RI1); experiment: qHTS assay to identify small molecule agonists of the farnesoid-X-receptor (FXR) signaling pathway (AID 743220; active = well fitted activation curve with a large enough effect in the signal ratio in the repeat runs, not every such curve was filed as active; the % refers to the signal ratio)
In short: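 Beta-lactamase reporter under UAS control in GeneBLAzer FXR HEK 293T cells (5000/well) measured with LiveBLAzer FRET substrate after 2 h at room temperature. Compound exposure lasted 16 h at 37C.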

Chain of Retinoic acid receptor RXR-alpha (Homo sapiens) (P19793 whole entry, looked up): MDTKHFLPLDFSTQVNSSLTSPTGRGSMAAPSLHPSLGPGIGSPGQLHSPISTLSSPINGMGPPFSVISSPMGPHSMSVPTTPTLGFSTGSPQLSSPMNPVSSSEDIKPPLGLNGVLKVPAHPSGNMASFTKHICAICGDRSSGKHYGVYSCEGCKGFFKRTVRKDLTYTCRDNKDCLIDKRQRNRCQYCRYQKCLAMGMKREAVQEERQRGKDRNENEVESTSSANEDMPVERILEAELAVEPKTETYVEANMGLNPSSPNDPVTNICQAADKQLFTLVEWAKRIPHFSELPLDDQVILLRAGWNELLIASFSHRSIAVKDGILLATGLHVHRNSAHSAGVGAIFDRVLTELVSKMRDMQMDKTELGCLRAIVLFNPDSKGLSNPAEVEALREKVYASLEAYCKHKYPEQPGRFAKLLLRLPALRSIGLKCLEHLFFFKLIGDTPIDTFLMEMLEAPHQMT
Chain of Peroxisome proliferator-activated receptor delta (Homo sapiens) (Q03181 whole entry, looked up): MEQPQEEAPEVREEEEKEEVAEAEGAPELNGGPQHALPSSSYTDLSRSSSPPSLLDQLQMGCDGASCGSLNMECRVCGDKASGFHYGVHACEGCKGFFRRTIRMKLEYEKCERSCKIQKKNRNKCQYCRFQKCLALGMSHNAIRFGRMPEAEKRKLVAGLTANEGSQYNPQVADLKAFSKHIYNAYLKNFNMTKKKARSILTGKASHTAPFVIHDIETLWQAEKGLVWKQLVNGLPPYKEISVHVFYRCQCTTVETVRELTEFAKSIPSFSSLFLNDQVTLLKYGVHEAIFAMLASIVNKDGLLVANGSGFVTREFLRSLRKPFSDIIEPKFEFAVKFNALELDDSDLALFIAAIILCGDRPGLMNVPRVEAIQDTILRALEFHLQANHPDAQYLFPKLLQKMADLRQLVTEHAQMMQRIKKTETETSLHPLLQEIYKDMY
Chain of Bile acid receptor (Homo sapiens) (Q96RI1 whole entry, looked up): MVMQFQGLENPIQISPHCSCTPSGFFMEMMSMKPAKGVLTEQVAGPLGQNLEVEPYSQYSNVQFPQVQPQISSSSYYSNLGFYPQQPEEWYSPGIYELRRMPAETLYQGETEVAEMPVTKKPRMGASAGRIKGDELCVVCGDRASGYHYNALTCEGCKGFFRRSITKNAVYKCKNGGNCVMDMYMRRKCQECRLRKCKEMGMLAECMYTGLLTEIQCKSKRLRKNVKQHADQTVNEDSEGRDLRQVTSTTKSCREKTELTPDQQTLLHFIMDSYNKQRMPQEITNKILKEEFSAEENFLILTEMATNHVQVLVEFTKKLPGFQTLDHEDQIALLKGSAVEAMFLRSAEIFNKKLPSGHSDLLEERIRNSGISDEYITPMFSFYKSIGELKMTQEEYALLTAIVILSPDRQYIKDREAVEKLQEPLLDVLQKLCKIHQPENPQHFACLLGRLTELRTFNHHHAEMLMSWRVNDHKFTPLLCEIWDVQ
Chain of Vitamin D3 receptor (Homo sapiens) (P11473 whole entry, looked up): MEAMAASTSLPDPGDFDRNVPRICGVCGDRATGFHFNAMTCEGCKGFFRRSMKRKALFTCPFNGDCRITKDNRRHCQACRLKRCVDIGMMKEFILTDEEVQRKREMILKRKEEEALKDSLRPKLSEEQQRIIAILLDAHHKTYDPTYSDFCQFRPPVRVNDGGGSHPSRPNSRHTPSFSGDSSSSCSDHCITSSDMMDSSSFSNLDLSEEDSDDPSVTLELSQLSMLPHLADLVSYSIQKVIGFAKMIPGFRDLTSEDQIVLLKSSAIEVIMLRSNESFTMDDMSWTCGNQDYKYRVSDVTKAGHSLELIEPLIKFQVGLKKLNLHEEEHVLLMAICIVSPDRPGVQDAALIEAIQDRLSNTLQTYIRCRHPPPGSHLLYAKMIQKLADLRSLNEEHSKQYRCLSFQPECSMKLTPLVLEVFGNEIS

Structure (SMILES) | Potency [1] | Potency [2] | Potency [3] | Potency [4] | Potency [5] | Potency [6] | Potency [7] | outcome [8] | Potency [9] | Potency [10] | Potency [11] | Potency [12] | Potency [13] | Potency [14] | outcome [15] | outcome [16] | Potency [17] | outcome [18] | Potency [19] | outcome [20]
CC[n+]1ccccc1 | inactive | inactive | inactive | inactive | inactive | inactive | inactive | inactive | inactive | inactive | inactive and 1.71 µM (active) | inactive | inactive | inactive | – | – | – | – | – | –
Cc1cc(Cl)ccc1N | inactive | inactive | – | inactive | inactive | inactive | inactive | inactive | inactive | inactive | inactive | inactive | inactive | inactive | inactive | inactive | – | – | – | –
Nc1ccc(Cl)cc1 | inactive | inactive | – | inactive | – | – | inactive | inactive | inactive | inactive | inactive | inactive | inactive | 8.71 µM (active) and inactive | inactive | inactive | – | – | – | –
CC(=O)[O][Hg][c]1ccccc1 | 611 nM (active) and 977 nM (active) and 2.98 µM (active) | 1.53 µM (active) and 1.1 µM (active) and 1.68 µM (active) | – | 1.09 µM (active) and 1.1 µM (active) and 2.98 µM (active) | 686 nM (active) and 871 nM (active) and 422 nM (active) | 1.37 µM (active) and 2.19 µM (active) and 2.39 µM (active) | 485 nM (active) and 549 nM (active) and 1.34 µM (active) | – | 485 nM (active) and 692 nM (active) and 2.13 µM (active) | 304 nM (active) and 969 nM (active) and 422 nM (active) | 429 nM (active) and 545 nM (active) and 750 nM (active) | 1.37 µM (active) and 2.45 µM (active) and 4.25 µM (active) | – | – | – | – | 0.776 µM (active) | inactive | 863 nM (active) and 2.13 µM (active) | –
CCC(=O)C(CC(C)N(C)C)(c1ccccc1)c1ccccc1 (stereo not drawn) | – | inactive and 37.4 µM (active) | – | inactive | – | – | 43.8 µM (active) and inactive | inactive | inactive | inactive | 48.8 µM (active) | inactive | inactive | – | – | inactive | inactive | – | – | inactive
CCCCCCCCCCCCn1cc[n+](C)c1 | – | – | – | – | – | – | 34.8 µM (active) and inactive | inactive | – | – | – | 49.4 µM (active) and inactive | inactive and 43.4 µM (active) | inactive | – | – | – | – | 55 µM (active) | –
CC[N+]1(C)CCCC1 | inactive | inactive | – | inactive | inactive | inactive | inactive | inactive | inactive | inactive | inactive | inactive | inactive | inactive | – | – | – | – | – | –
CN(C)[C@@H]1C(=O)C(C(N)=O)=C(O)[C@@]2(O)C(=O)C3=C(O)c4c(O)cccc4[C@@](C)(O)[C@H]3[C@H](O)[C@@H]12 | inactive | inactive | – | inactive | inactive | inactive | inactive | inactive | inactive | inactive | – | inactive | inactive | inactive | – | – | – | – | – | –
N#CS | inactive | inactive | inactive | inactive | inactive | inactive | inactive | inactive | inactive | inactive | – | inactive | inactive | inactive | – | – | – | inactive | inactive | –
CCCCn1cc[n+](C)c1 | inactive | inactive | inactive | inactive | inactive | inactive | inactive | inactive | inactive | inactive | – | inactive | inactive | inactive | – | – | – | – | – | –
CCCCCC[n+]1ccccc1 | 55.5 µM (active) and 55.3 µM (active) and inactive | 55.5 µM (active) and inactive | – | inactive | 39.3 µM (active) and 49.3 µM (active) and inactive | inactive | inactive | inactive | inactive | inactive | inactive | inactive | inactive | inactive | – | – | – | – | – | –
CCCCCCCCCCCCCCCCn1cc[n+](C)c1 | – | – | – | – | – | – | 44.6 µM (active) and inactive and 24.6 µM (active) | inactive | – | inactive and 61.7 µM (active) and 30.7 µM (active) | – | inactive and 21.9 µM (active) | inactive | inactive | inactive | inactive | – | inactive | 15.5 µM (active) | –
O=S(=O)(O)O | inactive | inactive | inactive | inactive | inactive | inactive | inactive | inactive | inactive | inactive | – | inactive | inactive | inactive | – | – | – | – | – | –
CCCC[n+]1ccccc1C | inactive | inactive | – | inactive | inactive | inactive | inactive | inactive | inactive | inactive | inactive | inactive | inactive | inactive | – | – | – | – | – | –
CCCCCCCCn1cc[n+](C)c1 | inactive | inactive | – | inactive | – | – | inactive | inactive | inactive | inactive | – | inactive | inactive | – | – | – | – | inactive | inactive | –
CCCC[n+]1ccccc1 | inactive | inactive | – | inactive | inactive | inactive | inactive | inactive | inactive | inactive | inactive | inactive | inactive | inactive | – | – | – | – | – | –
CCCCn1cc[n+](C)c1C | inactive | inactive | inactive | inactive | inactive | inactive | inactive | inactive | inactive | inactive | – | inactive | inactive | inactive | – | – | – | – | – | –
O=C(O)COc1ccc(Cl)cc1Cl | inactive | inactive | – | inactive | inactive | inactive | inactive | inactive | inactive | inactive | – | inactive | inactive | inactive | inactive | inactive | – | inactive | inactive | –
